In PubChem BioAssay AID1347120 (National Center for Advancing Translational Sciences (NCATS), 2019):
Screen size: about 390,000 compounds; about 930 (0.24%) were called active. About 5% were inconclusive and are not listed. Calls come from the whole dose curve; as a rule, active = well fitted activation curve with a large enough effect; inconclusive = small, poorly fitted or top-dose-only effect; inactive = no such curve, though single readings can be large or run the other way. Shown is part of a subset that was picked to be rich in actives.

Test: qHTS for Suppressors of FUS Proteinopathy: Primary screen using FUS-linked yeast assay; note: nearly all actives have a fitted effect of over 55% in size;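 for growth rescue (activation): plate controls were DMSO vehicle for no effect and reference control for full effect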
Conditions: S. cerevisiae FUS-expressing, OD600, 24 h; Potency: growth rescue; series mostly up to 76.6 µM; growth rescue (activation): at the top concentration
From the text: Several widespread neurodegenerative diseases, including Alzheimer disease, Huntington disease, Frontotemporal Lobar Degeneration (FTLD) and Amyotrophic Lateral Sclerosis (ALS), share a common pathological feature, namely accumulation of specific protein aggregates in diseased tissue. These diseases which is associated with protein misfolding (proteinopathies) have become increasingly problematic as the population ages and life expectancies are extended. Most proteinopathies are currently incurable, a situation confounded by the fact that the basis of neurodegeneration is generally poorly understood. There exists urgent and significant need to find therapeutics that can inhibit the toxicity associated with protein aggregation. A novel approach to understand the underlying mechanisms of neurodegenerative diseases has recently emerged in which the disease conditions are modeled in the yeast (Saccharomyces cerevisiae), a tractable eukaryotic organism with conserved protein quality control mechanisms. Yeast offers quick and reliable genetic manipulations and can be easily tailored to high-throughput screening (HTS).
For this project, a yeast model of the FUS proteinopathies (a spectrum of neurodegenerative diseases that include ALS and a subtype of FTLD) was generated and employed. The cytoplasmic accumulation of the DNA/RNA-binding protein FUS (also known as TLS) is causative to both familial and sporadic forms of ALS and FTLD. This yeast model recapitulates neuronal pathology by showing severe cytotoxicity associated with cytoplasmic accumulation of FUS aggregates and a specific interaction between FUS and TDP-43, another ALS-associated protein. […] Specifically, the cellular accumulation of misfolded FUS that disrupts RNA homeostasis in both yeast and higher eukaryotes. This model was validated to be suitable for quantitative HTS (qHTS) use for finding genetic or chemical factors that restore growth. […] Identified compounds that inhibits FUS-yeast toxicity is flagged, re-acquired, and validated for further investigation and optimization.
NIH Chemical Genomics Center [NCGC]
NIH Molecular Libraries Probe Production Centers Network [MLPCN]
Assay Submitter (PI): Frank Shewmaker PhD, Uniformed Services University of the Health Sciences
Compound CP55940 was used as the positive control. Column 1 was treated with CP55940 titration from 92uM (final concentration, 1:2 dilution), while Column 2 was treated with top dose 92uM. Columns 3 and 4 were treated with DMSO only as negative control to assess background and noise signal.
Four hundred fifty microliter of cultured yeast (in 20mL rich medium) provided by Dr. Shewmaker lab was incubated at 30C at 99% humidity for 3hr. The culture was then spun down at 4000rpm for 5min and the cell pellet was resuspended in 2mL of Sdmin Media + ALU(330) + 2.5% Raffinose. One hundred microliter of the suspension was added to 900uL of water and OD of the solution was obtained. Twenty mL of responding medium (provided by Shewmaker lab) + 2.5% raffinose was added to ensure cell density of 0.1; the solution was incubated overnight. Working cell solution (FUS-yeast in Sdmi + Sdmi + 1X ALU + 2% galactose media) was prepared (final OD at 0.005) and 3uL was dispensed in a 1536-well Aurora high based clear bottom assay plates. Controls and library compounds (at various final concentrations from 40uM to 0.32uM) were added using a 1536-well pin array using the Kalypsys pin-tool. The plates were then incubated for 24hrs in a cell-culture incubator (30C; 99% humidity). Absorbance at 600nm was then read using the PerkinElmer ViewLux plate reader.
Potency is the fitted concentration of half-maximal effect.

| Compound | growth rescue (activation) | Potency |
| --- | --- | --- |
| CC1Cc2cc(S(=O)(=O)CCC(=O)Nc3ccc(F)c(Cl)c3)ccc2N1C(=O)C1CC1 (stereo not drawn) | -4.02% (inactive) | – |
| COc1cccc(CNC(=O)c2ccc3c(c2)sc2nc(-c4cccc(OC)c4)cn23)c1 | 11.4% (inactive) | – |
| Cc1cccc(Cn2c(SCc3ccc(C(=O)N4CCC(C)CC4)cc3)nc3ccncc32)c1 | 22.7% (inactive) | – |
| Cc1ccc(NC(=O)CSc2nc3ccccc3c3nc(CCn4cncc4C)nn23)cc1F | 20.8% (inactive) | – |
| C#CCOCCOCCOCCNc1nc(N2CCN(C(=O)C([C@@H](C)CC)n3cc(C(N)COC(=O)C(F)(F)F)nn3)CC2)nc(N2CCN(C(=O)[C@H](CCCCN)n3cc(C(N)CC(C)C)nn3)CC2)n1 (stereo partly drawn) | 29.1% (inactive) | – |
| COc1cccc(CNC(=O)CSc2c3c(nc4cc(Cl)ccc24)CCCC3)c1 | -8.26% (inactive) | – |
| O=C(CNC(=O)Cc1ccccc1)NCC(=O)OCC(=O)c1ccccc1Cl | 22.9% (inactive) | – |
| Cc1ccc(Cc2cnc(N)s2)o1 | – | 11.2 µM (active) |
| CCOc1ccccc1N(CC)C(=O)Nc1cn(C)c(=O)c2ccccc12 | 13.2% (inactive) | – |
| CCN1C(=O)[C@H]2[C@@H](c3ccc(-c4ccc(F)cc4)cc3)N[C@@](Cc3ccccc3)(C(=O)OC)[C@H]2C1=O | – | 11.2 µM (active) |
| COc1ccc(S(=O)(=O)Nc2cccc3c2O[C@H](CN(C)S(=O)(=O)c2ccc(OC)cc2)[C@@H](C)CN([C@H](C)CO)C3=O)cc1 | 44.3% (inactive) | – |
| Cc1ccc(CNC(=O)CCc2c(C)nc3c(c(C)nn3-c3ccccc3)c2C)cc1 | -8.63% (inactive) | – |
| COC(=O)[C@]12C[C@H](CC(=O)N3CCOCC3)C(=O)N(Cc3ccc(Cl)cc3Cl)C1=C[C@H](COCc1ccccc1)O[C@@H]2C | 10.6% (inactive) | – |
| O=C(c1ccc(C(F)(F)F)cc1)N1CCC(c2nc(-c3ccc(S(=O)(=O)N4CCCC4)cc3)no2)CC1 | 6.21% (inactive) | – |
| Cc1c(Cl)cccc1NC(=O)Cn1cc(C(=O)c2cccs2)c2ccccc21 | -1.82% (inactive) | – |
| Cc1ccc2nc(N3C(=O)C(O)=C(C(=O)c4ccco4)C3c3cccc(O)c3)sc2c1 (stereo not drawn) | – | 15.8 µM (active) |
| Cc1nc(SCCOc2ccc(Cl)cc2)[nH]c(=O)c1Cc1ccccc1 | -21% (inactive) | – |
| Cc1c(Cl)cccc1NC(=O)C(=O)NCCc1csc2nc(-c3ccccc3F)nn12 | 22.4% (inactive) | – |
| COc1ccc(CNC(=O)CC2Oc3ccc(C)cc3NC2=O)cc1 (stereo not drawn) | 18.9% (inactive) | – |
| CCc1ccccc1NC(=O)N1CCN(C(=O)c2nsc3ccccc23)CC1 | 19.2% (inactive) | – |
| COc1ccc(-c2cn3c(n2)sc2cc(C(=O)Nc4ccccc4F)ccc23)cc1 | 19.4% (inactive) | – |
| COc1ccccc1NC(=O)c1sc2nc(C)c(C(=O)Nc3ccc(Cl)cc3)c(-c3ccc(Br)cc3)c2c1N | 31% (inactive) | – |
| O=C(Nc1ccccc1F)C(c1ccccc1)N1Cc2ccccc2C1=O (stereo not drawn) | 4.93% (inactive) | – |
| CC(C)S(=O)(=O)c1oc(-c2ccc(F)cc2)nc1S(=O)(=O)c1ccc(F)cc1 | -15.6% (inactive) | – |
| CCCCc1nn2c(=O)cc(COC(=O)c3ccc(NC(=O)c4ccccc4C)cc3)nc2s1 | 7.51% (inactive) | – |
| COc1ccc(CCNC(=O)c2nn(C)c3c2CSc2ccccc2-3)cc1OC | 12.3% (inactive) | – |
| CC1CCC(N2CC(=O)N(CCC3=CCCCC3)C(c3ccc(F)cc3)C2=O)CC1 (stereo not drawn) | 20.9% (inactive) | – |
| Fc1ccc(-c2nc(Nc3cccc(Cl)c3)nc3c2COc2ccccc2-3)cc1 | -6.76% (inactive) | – |
